Screening results (PubChem BioAssay)
The list is not random: actives were taken first. Their share in the collection is about 3.3%.
Casp6 inh: human caspase-6 inhibitors, primary screen, biochemical, VEID-R110 fluorescence, single point, set 2; actives 0.53% (n = 350,000); purified caspase-6, Z-VEID-R110 cleavage fluorescence; inhibition, % at 12.5 µM; P55212;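 active = mean inhibition across replicates at least about 35%, with every replicate also reaching that limit, limit read from the data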;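 also: 0% = median of neutral control wells and 100% = no fluorescence left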
ERAP1 inh: human ERAP1 aminopeptidase inhibitors, primary screen, biochemical, single point, plate reader; recombinant ERAP1, Leu-AMC fluorescence, 60 min; inhibition, % at 10.7 µM; actives 0.15% (n = 340,000); AID 652197, 2013;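 active = mean replicate inhibition of at least 30%, or all replicates individually reaching that 30% level; inactive = mean below 30% and not every replicate reaching it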;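 also: 0% = neutral control wells and 100% = L-leucinethiol positive control wells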
SIRT5 inh: SIRT5 desuccinylase inhibitors, primary screen, biochemical, fluorescence imaging, single point, set 5; NAD-dependent protein deacylase sirtuin-5, mitochondrial (Homo sapiens), Q9NXA8; Purified SirT5, succinyl-peptide AMC, trypsin-coupled fluorescence; inhibition, % at 15 µM; actives 1.1% (n = 330,000); in the data active = inhibition above about 15%
Target sequence (Q9NXA8 whole entry, looked up): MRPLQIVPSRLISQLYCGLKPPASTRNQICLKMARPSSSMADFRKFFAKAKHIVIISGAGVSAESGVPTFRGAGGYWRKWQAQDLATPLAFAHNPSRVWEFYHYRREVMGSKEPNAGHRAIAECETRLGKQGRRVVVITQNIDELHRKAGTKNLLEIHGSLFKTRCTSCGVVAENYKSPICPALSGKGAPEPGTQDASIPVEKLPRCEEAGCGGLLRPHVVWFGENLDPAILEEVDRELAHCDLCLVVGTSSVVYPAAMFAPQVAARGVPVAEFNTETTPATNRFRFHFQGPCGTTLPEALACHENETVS
GSIS activator: GLuc luminescence reporter in INS-1E cells, primary screen for activators of glucose-dependent secretion of insulin; activation, % at 16.6 µM; AID 743287, 2014; actives 0.61% (n = 370,000); INS-1E GLuc reporter insulin secretion, 2-3 h;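 active = lowest replicate activation of at least 40%, so every replicate reaches that level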;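 also: 0% = median of neutral control wells and 100% = median of IBMX positive control wells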
FGF22 binding: binders of human FGF22 protein, primary screen, FGF22 synaptogenesis inhibitor project, biophysical, thermal shift, single point; Fibroblast growth factor 22 (Homo sapiens), Q9HCT0; activity (Tm shift, normalised), % at 9.99 µM; recombinant FGF22 thermal shift, SYPRO orange fluorescence; percent of sucrose octasulfate shift, DMSO zero; actives 1.5% (n = 340,000);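 active = mean Tm shift, scaled 0 neutral to 100 positive control, at about 1.3% or above, every replicate too, limit read from the data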
Target sequence (Q9HCT0 whole entry, looked up): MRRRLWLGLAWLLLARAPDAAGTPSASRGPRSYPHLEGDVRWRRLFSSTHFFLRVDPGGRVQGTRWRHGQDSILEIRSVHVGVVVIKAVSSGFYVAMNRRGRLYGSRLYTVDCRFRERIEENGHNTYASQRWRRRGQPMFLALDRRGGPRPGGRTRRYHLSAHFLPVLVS
Active calls of the source: *; x = not tested or not shown; ! = not active in a repeat.

SMILES	Casp6 inh	ERAP1 inh	SIRT5 inh	GSIS activator	FGF22 binding
CC(=O)c1c(C)[nH]c(C(=O)Nc2cc(F)ccc2C)c1C	1.5	-3.2	4.5	-1.8	43.1*
CC(C)Cn1c(Cc2ccccc2)n[nH]c1=S	-3.0	12.5	9.0	55.2*	0.3
CCOC(=O)C1(CCOC)CCN(Cc2ccc(COC)o2)CC1	0.1	0.5	0.8	-5.3	42.7
Cc1ccc(S(=O)(=O)N(C)C[C@H]2OCc3cn(nn3)CCCC(=O)N([C@@H](C)CO)C[C@@H]2C)cc1	-0.6	6.5	20.2*!	1.4	0.1
CCOc1ccc(CCNC(=O)c2cccc(S(=O)(=O)N3CCN(C(C)=O)CC3)c2)cc1OCC	-1.3	-0.5	20.8*	-1.0	-0.1
C[C@H](CO)N1C[C@H](C)[C@H](CN(C)C(=O)C2CC2)Oc2cc(-c3ccccc3)ccc2S1(=O)=O	x	x	x	-2.3	x
CSc1ccc(C(=O)C2CCCN(C(=O)c3ccc4c(c3)no[n+]4[O-])C2)cc1 (stereo unspecified)	-0.3	-4.2	-3.5	41.5*	-0.1
C[C@H]1CN(C)C(=O)c2cc(N)ccc2O[C@@H]1CN(C)C	x	x	x	-8.4	x
O=C1CC2(CCCCC2)Oc2ccccc21	7.6	8.4	30.7*	-0.9	0.2
COc1ccc(C#Cc2ccc([C@H]3[C@H](CO)N4C(=O)CN(C(=O)c5ccc(F)cc5)C[C@@H]34)cc2)cc1	x	x	4.3	1.8	x
O=C(C1CCC1)N1CC2(C1)[C@H](c1ccccc1)[C@H](CO)N2Cc1cccnc1	-2.6	6.1	-1.0	11.3	0.9
CCCC(C)C(=O)Nc1nc(C)c(-c2csc(Nc3ccccc3OC)n2)s1 (stereo unspecified)	-2.7	-3.3	-2.6	-6.1	0.0
CCCNC(=O)C[C@@H]1CC[C@H]2[C@H](COc3ccc(NC(=O)CC)cc3C(=O)N2C)O1	1.8	-1.3	4.8	6.9	0.0
CCOCCCNC(=O)C1c2ccccc2Oc2ccccc21	41.3*	1.0	-6.3	x	0.0
Cc1ccc(C(=O)N(Cc2nc(-c3ccc(C)cc3)no2)C(C)C)cc1	-2.8	0.1	16.8*	19.6	-0.3
Cc1cccc(NC(=O)COC(=O)c2ccccc2SCC(=O)N2CCCC2)c1	-2.1	-8.0	2.3	x	28.3*
COc1ccccc1CNC(=O)C[C@H]1C[C@@H]2c3cc(NC(=O)C4CCC4)ccc3O[C@@H]2[C@H](CO)O1	-0.3	0.8	2.9	8.5	-0.1
O=c1[nH]c(-c2ccccn2)cc2ccccc12	x	x	x	33.4	x
CCC(=O)Nc1ccc2c(c1)C(=O)N(C)[C@H]1CC[C@H](CC(=O)N3CCCCC3)O[C@H]1CO2	1.3	-2.7	0.7	2.3	-0.1
CCC(C(=O)NC(C)c1ccccc1)C(=O)NC(C)c1ccccc1 (stereo unspecified)	0.2	-2.0	-6.5	8.1	0.3
O=[N+]([O-])c1cccc(/C=N/n2cnnc2)c1O	x	x	x	-19.1	x
C[C@@H]1CN([C@H](C)CO)C(=O)c2cc(NC(=O)c3ccncc3)ccc2O[C@@H]1CN(C)C(=O)Nc1ccc2c(c1)OCO2	-1.7	-2.6	19.8*	13.2	-0.1
C[C@@H]1CN([C@@H](C)CO)C(=O)c2cc(NS(=O)(=O)c3ccc(F)cc3)ccc2O[C@H]1CN(C)Cc1ccc(-c2ccccc2)cc1	-1.3	-2.8	10.3	-13.1	-0.9
Cc1ccc(S(=O)(=O)N[C@@H]2C=C[C@@H](CC(=O)N3CCc4ccccc4C3)O[C@H]2CO)cc1	0.6	-0.6	3.4	-9.9	-0.6
Cc1cc(NC(=O)/C=C/c2ccc(Br)cc2)no1	x	x	x	-1.2	x
SMILES	Casp6 inh	ERAP1 inh	SIRT5 inh	GSIS activator	FGF22 binding
CCCCCCCCN1C(=O)[C@H](CC(=O)N2CCCCC2)C[C@@]2(C(=O)OC)CC(C)(C)CC=C12	-1.5	-1.6	3.7	81.3*	-0.1
O=C(NC(=S)Nc1ccc(N2CCOCC2)cc1)c1ccc2c(c1)OCCO2	x	x	x	-13.0	x
COc1cccc(NC(=O)N2CC(=O)N3[C@H](CO)[C@@H](c4ccc(C#CC5CCCC5)cc4)[C@@H]3C2)c1	-2.5	0.5	9.3	-6.3	-0.2
O=C(/C=C/c1ccco1)N(Cc1ccc(Cl)cc1)C1CCS(=O)(=O)C1 (stereo unspecified)	4.9	x	57.1*	-12.9	-0.1
COC(=O)C[C@H]1C=C[C@H](NC(=O)Cc2ccccc2)[C@@H](CO)O1	-1.2	x	-5.5	7.6	0.3
O=C(Nc1nc2c(Cl)cccc2s1)C1CC1	5.5	8.5	0.5	-3.2	0.0
C[C@H]1CCCCO[C@H](CN(C)Cc2ccc(Cl)c(Cl)c2)[C@@H](C)CN([C@@H](C)CO)C(=O)c2cc(N(C)C)ccc2O1	1.7	1.2	3.7	x	-1.1
CS(=O)(=O)c1ccc(C(=O)OCC(=O)NC(=O)C2COc3ccccc3O2)cc1[N+](=O)[O-] (stereo unspecified)	6.2	-0.7	4.3	105.8*	0.5
C[n+]1ccc(C(=O)Nc2ccccc2Cl)cc1	0.3	102.2*	-3.0	x	0.1
CCOc1ccc2[nH]c(=O)c(CN(CCCN3CCOCC3)Cc3nnnn3Cc3ccc(OC)cc3)cc2c1	0.7	-0.8	-4.7	4.2	43.1*
COc1ccc(NC(=O)N[C@H]2CC[C@H](CCNC(=O)Nc3cc(F)ccc3F)O[C@@H]2CO)cc1	x	x	x	-4.7	x
COC(=O)c1cc(S(=O)(=O)NCC2CCN(Cc3ccc(C)cc3)CC2)c[nH]1	-4.7	-1.5	-4.7	8.7	-0.2
CCCCCc1nnc(NC(=O)Cc2ccc([N+](=O)[O-])cc2)s1	-1.6	-2.1	-0.3	-6.4	43.3*
C[C@H](NC(=O)c1ccccc1)C(=O)N1CCN(Cc2ccc3c(c2)OCO3)CC1	-1.9	0.8	-3.3	3.3	-0.2
COCC(=O)N1CC2(C1)CN(C(=O)c1ccccn1)[C@H](CO)c1c2c2ccc(OC)cc2n1C	x	x	x	9.3	x
CCC(=O)Nc1ccc2c(c1)C(=O)N(C)C[C@H](OC)[C@H](C)CN(Cc1cncnc1)[C@H](C)CO2	x	x	x	14.2	x
